Measurements reported in ChEMBL document CHEMBL1961873, “Compounds: GSK PKIS; Assays: Nanosyn kinase panel” (2012).

Tests used:
[1] = target: T1, Muscle, skeletal receptor tyrosine-protein kinase (Homo sapiens) (UniProt O15146); details: at 1 µM;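 further: reported value is the mean percent inhibition of MuSK kinase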
T1 sequence (whole entry): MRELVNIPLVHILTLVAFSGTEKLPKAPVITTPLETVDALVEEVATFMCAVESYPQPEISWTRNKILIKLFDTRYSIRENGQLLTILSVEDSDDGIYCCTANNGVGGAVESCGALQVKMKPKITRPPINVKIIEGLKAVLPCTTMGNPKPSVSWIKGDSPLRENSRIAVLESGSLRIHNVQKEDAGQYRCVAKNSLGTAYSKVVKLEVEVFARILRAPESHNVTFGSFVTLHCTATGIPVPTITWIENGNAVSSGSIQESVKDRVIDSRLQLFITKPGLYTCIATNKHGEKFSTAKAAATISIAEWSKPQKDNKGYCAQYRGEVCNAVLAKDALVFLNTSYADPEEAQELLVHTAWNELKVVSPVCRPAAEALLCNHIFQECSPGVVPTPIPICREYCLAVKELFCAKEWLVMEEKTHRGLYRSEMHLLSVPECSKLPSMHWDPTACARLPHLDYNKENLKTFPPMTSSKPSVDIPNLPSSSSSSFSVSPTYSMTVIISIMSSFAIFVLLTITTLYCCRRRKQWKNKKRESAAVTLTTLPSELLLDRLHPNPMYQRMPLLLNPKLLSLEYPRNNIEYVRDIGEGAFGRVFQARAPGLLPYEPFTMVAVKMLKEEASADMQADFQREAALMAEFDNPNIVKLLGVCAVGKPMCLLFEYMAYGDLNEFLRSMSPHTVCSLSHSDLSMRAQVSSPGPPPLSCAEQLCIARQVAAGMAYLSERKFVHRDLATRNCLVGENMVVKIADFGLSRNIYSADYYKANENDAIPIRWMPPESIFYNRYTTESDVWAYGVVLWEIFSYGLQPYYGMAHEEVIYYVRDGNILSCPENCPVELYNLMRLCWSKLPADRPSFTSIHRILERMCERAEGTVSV

[2] = target: Platelet-derived growth factor receptor alpha (Homo sapiens) (UniProt P16234); details: at 0.1 µM
[3] = target: Platelet-derived growth factor receptor alpha (Homo sapiens) (UniProt P16234); details: at 1 µM
[4] = tested on: Platelet-derived growth factor receptor alpha (Homo sapiens), P16234 [D842V]; details: at 0.1 µM
[5] = tested on: Platelet-derived growth factor receptor alpha (Homo sapiens), P16234 [D842V]; details: at 1 µM
[6] = tested on: Platelet-derived growth factor receptor alpha (Homo sapiens), P16234 [T674I]; details: at 0.1 µM
[7] = tested on: Platelet-derived growth factor receptor alpha (Homo sapiens), P16234 [T674I]; details: at 1 µM
[8] = tested on: Platelet-derived growth factor receptor alpha (Homo sapiens), P16234 [V561D]; details: at 0.1 µM
[9] = tested on: Platelet-derived growth factor receptor alpha (Homo sapiens), P16234 [V561D]; details: at 1 µM
[10] = target: Platelet-derived growth factor receptor beta (Homo sapiens) (UniProt P09619); details: at 0.1 µM;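 further: reported value is the mean percent inhibition of the kinase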
Chain of Platelet-derived growth factor receptor beta (Homo sapiens) (P09619 whole entry): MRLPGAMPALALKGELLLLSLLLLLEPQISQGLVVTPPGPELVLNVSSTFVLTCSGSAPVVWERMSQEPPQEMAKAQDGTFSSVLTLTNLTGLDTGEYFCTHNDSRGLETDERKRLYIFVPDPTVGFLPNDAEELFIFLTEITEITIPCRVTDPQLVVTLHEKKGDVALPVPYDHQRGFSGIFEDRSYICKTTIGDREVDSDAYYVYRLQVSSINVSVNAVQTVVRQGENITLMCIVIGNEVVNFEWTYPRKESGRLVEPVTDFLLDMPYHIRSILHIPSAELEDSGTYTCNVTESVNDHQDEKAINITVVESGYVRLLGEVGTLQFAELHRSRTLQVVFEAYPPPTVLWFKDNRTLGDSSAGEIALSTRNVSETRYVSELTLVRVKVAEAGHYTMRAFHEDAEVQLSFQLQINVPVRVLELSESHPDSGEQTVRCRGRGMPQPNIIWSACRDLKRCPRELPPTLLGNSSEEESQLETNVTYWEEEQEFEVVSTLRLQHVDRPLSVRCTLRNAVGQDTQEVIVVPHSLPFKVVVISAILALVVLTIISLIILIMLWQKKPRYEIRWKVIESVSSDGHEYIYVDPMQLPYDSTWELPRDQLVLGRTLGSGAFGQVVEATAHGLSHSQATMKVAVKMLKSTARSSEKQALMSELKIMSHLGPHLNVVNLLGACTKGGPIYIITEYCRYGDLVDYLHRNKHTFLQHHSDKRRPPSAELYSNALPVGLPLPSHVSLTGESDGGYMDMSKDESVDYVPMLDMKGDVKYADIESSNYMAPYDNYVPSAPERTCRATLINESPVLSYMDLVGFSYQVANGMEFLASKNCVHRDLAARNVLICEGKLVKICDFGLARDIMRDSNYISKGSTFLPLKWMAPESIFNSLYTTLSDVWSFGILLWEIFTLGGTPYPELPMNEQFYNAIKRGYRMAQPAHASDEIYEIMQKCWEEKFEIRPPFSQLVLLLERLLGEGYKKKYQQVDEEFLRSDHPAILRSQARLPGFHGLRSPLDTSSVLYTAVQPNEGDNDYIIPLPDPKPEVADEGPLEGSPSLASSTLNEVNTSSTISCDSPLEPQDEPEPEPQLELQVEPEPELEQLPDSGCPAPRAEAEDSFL

Chain of Platelet-derived growth factor receptor alpha (Homo sapiens), P16234 [T674I] (P16234 whole entry T674I): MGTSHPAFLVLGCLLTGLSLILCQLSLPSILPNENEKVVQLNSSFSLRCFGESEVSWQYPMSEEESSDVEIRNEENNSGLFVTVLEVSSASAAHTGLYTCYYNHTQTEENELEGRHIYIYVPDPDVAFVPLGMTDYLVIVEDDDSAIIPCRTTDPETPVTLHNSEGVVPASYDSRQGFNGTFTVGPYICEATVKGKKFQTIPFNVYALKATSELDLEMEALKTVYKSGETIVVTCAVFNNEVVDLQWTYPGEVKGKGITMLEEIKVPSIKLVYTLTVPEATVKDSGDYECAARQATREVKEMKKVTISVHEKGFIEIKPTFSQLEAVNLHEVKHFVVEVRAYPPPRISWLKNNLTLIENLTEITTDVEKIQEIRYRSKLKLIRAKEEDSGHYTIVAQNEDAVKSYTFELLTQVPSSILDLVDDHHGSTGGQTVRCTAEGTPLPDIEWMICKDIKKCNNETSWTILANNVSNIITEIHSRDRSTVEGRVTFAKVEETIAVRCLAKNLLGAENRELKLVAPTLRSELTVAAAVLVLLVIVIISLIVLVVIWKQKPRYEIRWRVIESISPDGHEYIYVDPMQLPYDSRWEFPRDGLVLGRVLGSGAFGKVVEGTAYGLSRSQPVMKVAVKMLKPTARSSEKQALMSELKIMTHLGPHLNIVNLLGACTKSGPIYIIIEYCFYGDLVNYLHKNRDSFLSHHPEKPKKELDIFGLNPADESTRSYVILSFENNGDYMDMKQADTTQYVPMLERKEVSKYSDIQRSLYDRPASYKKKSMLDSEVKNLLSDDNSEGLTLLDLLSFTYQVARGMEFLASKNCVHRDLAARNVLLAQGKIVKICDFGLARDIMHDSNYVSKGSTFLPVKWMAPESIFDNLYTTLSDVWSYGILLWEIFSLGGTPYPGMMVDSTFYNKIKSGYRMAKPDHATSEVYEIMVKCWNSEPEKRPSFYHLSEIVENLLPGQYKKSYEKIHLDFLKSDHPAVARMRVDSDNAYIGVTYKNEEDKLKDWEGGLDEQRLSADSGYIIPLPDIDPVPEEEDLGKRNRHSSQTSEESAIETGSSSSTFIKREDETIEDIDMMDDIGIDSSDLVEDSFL
Chain of Platelet-derived growth factor receptor alpha (Homo sapiens), P16234 [V561D] (P16234 whole entry V561D): as the sequence (P16234 whole entry T674I) above, with V561D, I674T counted along it
Chain of Platelet-derived growth factor receptor alpha (Homo sapiens), P16234 [D842V] (P16234 whole entry D842V): as the sequence (P16234 whole entry T674I) above, with I674T, D842V counted along it
Chain of Platelet-derived growth factor receptor alpha (Homo sapiens) (P16234 whole entry): as the sequence (P16234 whole entry T674I) above, with I674T counted along it

Structure (SMILES)	inhibition [1] [%]	inhibition [2] [%]	inhibition [3] [%]	inhibition [4] [%]	inhibition [5] [%]	inhibition [6] [%]	inhibition [7] [%]	inhibition [8] [%]	inhibition [9] [%]	inhibition [10] [%]
Cc1ccc(NC(=O)c2ccoc2)cc1-c1ccc(C(=O)NCC2CC2)cc1	1.19	3.05	4.97	0.3	0.74	0.22	4.2	0.35	1	1.42
NS(=O)(=O)c1ccc(N/N=C2\C(=O)Nc3ccc(-c4cnco4)cc32)cc1	18.5	13.9	49.8	6.86	40.8	1.96	13.9	8.44	46.8	12.1
COc1cc2ncn(-c3cc(OCc4ccccc4C(F)(F)F)c(C(C)=O)s3)c2cc1OC	3.03	10.4	31.8	3.21	13.8	5.42	13.4	3.99	19.7	8.96
NC(=O)c1cc(-c2ccncc2)cc(-c2ccccc2)c1N	3.55	9.17	36.2	3.01	11.3	5.87	11.6	5.79	37.8	9.7
NC(=O)Cc1ccccc1Oc1nccc(-c2c(-c3ccc(F)cc3)ncn2C2CCNCC2)n1	1.69	3.58	7.12	0.37	0.79	3.6	2.14	-0.19	4.04	3.93
FC(F)(F)c1cccc(Nc2nccc(-c3cnn4nc(-c5ccccc5)ccc34)n2)c1	0.42	7.91	42.6	4.44	33.6	3.36	9.98	6.8	39.2	7.48
CCc1ccc(Oc2nccc(-c3c(-c4ccc(F)cc4)ncn3C3CCNCC3)n2)cc1	6.47	2.2	10.4	1.14	3.96	4.41	8.8	2.14	4.49	1.82
COc1cc(Nc2ncc(-c3ccccc3)o2)cc(OC)c1OC	14.5	17.7	69.6	9.16	43	27.4	77.7	35.7	76.1	23
COc1cc2ncn(-c3cc(OCCc4ccccc4)c(C(N)=O)s3)c2cc1OC	3.75	10.5	51.4	8.08	44.9	1.08	10.7	5.35	39.8	10.8
C[C@@H](Oc1cc(-n2cnc3ccc(OCC4CCN(C)CC4)cc32)sc1C(N)=O)c1ccccc1Cl	88.3	26.5	75.7	10.9	54.2	12.7	62.1	14.7	64.7	39.8
COc1cc2ncn(-c3cc(OCc4cccs4)c(C(N)=O)s3)c2cc1OC	12.1	36	77.6	19.4	72.8	7.11	57.7	24.7	72.9	31.2
CS(=O)(=O)CCNCc1ccc(-c2ccc3ncnc(Nc4ccc(OCc5ccccc5)c(Br)c4)c3c2)o1	-1.75	6.94	12.7	2.31	4.09	2.28	5.56	3.03	5.85	3.75
O=C(Nc1n[nH]c2nc(-c3ccco3)ccc12)C1CC1	7.97	6.36	10.6	3.54	6.18	4.27	6.36	3.66	7.73	1.45
COc1cc(N2CCN(C(C)C)CC2)ccc1Nc1nc(Nc2ccc(F)cc2C(=O)NC[C@@H](O)CO)c2cc[nH]c2n1	3.79	6.23	14.1	1.85	5.49	6.54	9.18	4.51	4.42	1.36
C[C@@H](Oc1cc(-n2cnc3ccc(OC4CCN(C)CC4)cc32)sc1C(N)=O)c1ccccc1Cl	40.8	29.3	69	10.5	53.6	8.48	58	14.5	65	26.3
CCc1cccc(CC)c1/C=C/c1cncc(C(=O)NC)c1	0.76	9.56	7.82	0.6	1.22	2.23	2.91	-0.14	3.75	7.91
O=C1NC(=O)C(c2cccc(Cl)c2)=C1Nc1ccc(Cl)c(C(=O)O)c1	3.32	5.36	9.61	0.72	1.68	6.92	5.66	2.77	0.49	1.55

Structure (SMILES)	inhibition [1] [%]	inhibition [2] [%]	inhibition [3] [%]	inhibition [4] [%]	inhibition [5] [%]	inhibition [6] [%]	inhibition [7] [%]	inhibition [8] [%]	inhibition [9] [%]	inhibition [10] [%]
O=C1Nc2ccccc2/C1=C/Nc1ccc(-n2cncn2)cc1	30.9	10.5	45.5	4.56	24.2	13.1	67.2	10.8	44.8	7.25
CCS(=O)(=O)c1ccc(OC)c(Nc2ncc(-c3ccccc3Cl)o2)c1	8.58	5.6	16.2	1.1	4.35	0.38	5.02	2.97	15.1	4.1
CCN(CC)Cc1ccc(Nc2nccc(-c3cnn4ncccc34)n2)cc1	30.5	17.5	55.5	10.1	51.1	6.93	34.9	18	64.2	29.1
O=C(Nc1n[nH]c2cc(-c3cc(F)ccc3F)ccc12)C1CC1	10.1	7.53	18.3	2.07	7.89	5.2	9.61	3.2	13.2	3.6
COc1ccc2cc(-c3c(-c4ccncc4)nc(-c4ccc([S+](C)[O-])cc4C)n3C)ccc2c1 (stereo not given)	0.57	0.98	12.4	-0.45	2.27	0.22	2.22	-2.47	5.84	0.23
Fc1ccc(-c2ncn(C3CCNCC3)c2-c2ccnc(Oc3ccc4c(c3)OCO4)n2)cc1	4.22	11.8	15.7	2.99	5.32	11.5	16.1	5.05	5.41	7.36
Clc1ccc(CNc2nccc(-c3cnn4ncccc34)n2)cc1	3.54	4.87	15.4	0.87	4.84	0.55	2.46	1.98	7.98	3.92
COc1cc(Nc2ncc3c(C)nc(-c4cccc(C(F)(F)F)c4)n3n2)cc(OC)c1OC	19	13	25.8	2.68	13.1	7.3	8.12	5.66	14.6	10.3
NS(=O)(=O)c1ccc(Nc2cc(-c3ccc(O)c(F)c3)n[nH]2)cc1	41	17	61.5	4.48	39.5	11.1	73.5	33.2	68.3	11.8
Fc1ccc(-c2ncn(CCCN3CCOCC3)c2-c2ccncc2)cc1	1.32	6.11	7.26	2.37	1.54	1.55	-0.15	-0.24	3.42	-0.37
CN1CCN(CCCNc2nc3ccc(Oc4ccc(NC(=O)Nc5cc(C(F)(F)F)ccc5F)cc4)cc3[nH]2)CC1	59.2	32.6	76.4	2.11	4.41	29.5	90.7	36	80.7	14.1
NS(=O)(=O)c1ccc(N/N=C2\C(=O)Nc3ccc(C(=O)NCCCn4ccnc4)cc32)cc1	21.6	10.6	54.2	13	57.8	5.56	12.4	11.6	47	23.1
CN(c1ccc(NC(=O)Nc2c(Cl)cccc2Cl)cc1)c1ccnc(Nc2cccc(CS(C)(=O)=O)c2)n1	89.9	69.3	86.6	6.78	28.6	72.1	97.5	78.7	91.2	52.4
O=C(Nc1n[nH]c2cc(-c3ccccc3)ccc12)C1CC1	4.91	8.78	20.4	2.33	8.97	4.04	9.67	4.85	19.4	6.45
COc1ccc(C2=C(N3CCc4ccccc43)C(=O)NC2=O)cc1	6.74	4.56	16.3	5.15	8.45	7.16	10.6	5.61	6.87	5.31
CNC(=O)c1cncc(/C=C/c2c(C)cccc2C)c1	5.15	8.57	34.4	0.09	4.23	0.35	1.37	21.3	48	7.03
NC(=O)c1ccc(Oc2nccc(-c3c(-c4ccc(F)cc4)ncn3C3CCNCC3)n2)cc1	9.48	5.32	10.6	2.12	4.3	2.24	6.2	5.07	7.97	4.31
